# 14-3-3g Raf: modulators of human 14-3-3 gamma - Raf peptide interaction; 160,000 compounds, 0.19% hits; inhibition, % at 40 µM; P61981; FP, 14-3-3gamma / TMR-pS259-Raf peptide binding; in the data active means inhibition above about 30%;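 further: 0% = protein plus tracer without compound and 100% = blank with tracer alone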
# Target sequence (P61981 whole entry, looked up): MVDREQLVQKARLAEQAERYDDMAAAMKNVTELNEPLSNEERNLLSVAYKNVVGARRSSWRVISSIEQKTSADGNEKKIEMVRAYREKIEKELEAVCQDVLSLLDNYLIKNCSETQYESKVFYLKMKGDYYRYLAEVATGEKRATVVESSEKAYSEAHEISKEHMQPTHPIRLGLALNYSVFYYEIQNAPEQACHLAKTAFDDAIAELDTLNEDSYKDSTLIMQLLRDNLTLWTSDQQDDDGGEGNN
# The depositor's hits bear a star. The sample as a whole holds a higher share of hits than the screen did.
SMILES,14-3-3g Raf
O=[N+]([O-])c1c(NCCO)ccc2nonc12,-18.5
CCOC(=O)C1=C(N(C(C)=O)C(C)=O)c2ccccc2CC12CCCCC2,-2.5
CCCN(CCC)c1ccc([N+](=O)[O-])c2nonc12,-28.3
CN1C(=O)C(Cc2cccc3ccccc23)C(=O)N(C)C1=O,5.6
C=CCN1C(=O)NC(=O)C(Cc2ccc(OC)c(OC)c2)C1=O (stereo not drawn),-0.1
CN1C(=O)C(Cc2c[nH]c3ccccc23)C(=O)N(C)C1=O,81.5*
CCOc1ccc(CN2CCN(Cc3cccc(Br)c3)CC2)cc1,-6.7
O=C(NCc1ccco1)c1ccc(N2CC3CC(C2)c2cccc(=O)n2C3)c([N+](=O)[O-])c1 (stereo not drawn),-1.7
Cn1cnc(C(O)c2ccccc2)c1 (stereo not drawn),6.9
CNCCc1c[nH]c2ccccc12,0.2
O=C1C2CCN(CC2)C1Cc1cc([N+](=O)[O-])ccc1O (stereo not drawn),6.6
COc1cc(CC2C(=O)N(C)C(=O)N(C)C2=O)ccc1OCc1ccccc1,8.7
Nc1ccc2nonc2c1[N+](=O)[O-],31.2*
O=[N+]([O-])c1n[nH]c([N+](=O)[O-])n1,-7.7
COc1cc(OC)c(OC)cc1CC1C(=O)N(C)C(=O)N(C)C1=O,65.6*
